Shown are actives, neighbours in structure and some others; about 8% of the full set was active somewhere.
KB-3-1 tox = KB-3-1 parental cell cytotoxicity; AID 1347075; actives 1.4% (n = 400,000); KB-3-1 viability, CellTiter-Glo ATP luminescence, 72 h; Potency, µM (top dose mostly 46.1 µM), actives largely listed as cytotoxic; note: nearly all actives have a fitted effect of over 60% in size
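Parental KB-3-1 viability, qHTS format: 72 h compound exposure, 37 °C; CellTiter-Glo; media-only wells and DMSO plates as controls; concentration-effect fits on corrected data.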
MCF10A rerep = inducers of DNA re-replication in MCF 10A breast cells; actives 2.9% (n = 350,000); MCF 10A DNA re-replication, Hoechst nuclear intensity, 48 h; AID 624296; Potency, µM (doses to about 46.1 µM), hits mostly activators; note: nearly all actives have a fitted effect of over 50% in size
HT1080NT lethal = kills 2HG-producing HT-1080-NT fibrosarcoma cells | Potency, µM (top dose mostly 46.1 µM), usual class: cytotoxic | actives 1.6% (n = 360,000) | HT-1080-NT fibrosarcoma viability, CellTiter-Glo ATP luminescence, 48 h;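 note: NT is the 2HG producing partner of a matched IDH1 knockdown line; nearly all actives have a fitted effect of over 55% in size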
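Viability by CellTiter-Glo luminescence after 48 h compound exposure at 37C of HT-1080-NT cells (750/well, RPMI, 5% FBS). % activity scaled between DMSO wells and medium-only wells, then curve-fitted and categorized by curve class.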
KB-V1 cytotox = kills drug-selected multidrug resistant KB-V1 cells. KB-V1 MDR cells viability, CellTiter-Glo, 72 h. Potency, µM (series often up to 46.1 µM), hits mostly cytotoxic. actives 3.4% (n = 400,000). AID 1347076; note: nearly all actives have a fitted effect of over 60% in size
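KB-V1 cells (P-gp-expressing MDR subline of KB-3-1) in phenol-red-free DMEM with 10% FBS were exposed to library compounds over a concentration series for 72 h at 37 degrees C. Viability read by CellTiter-Glo luminescence; concentration-effect curves fitted after normalization.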
HT1080 IDH1KD tx = HT-1080 IDH1 knockdown cell toxicity (counter line). AID 686971. actives 2% (n = 360,000). HT-1080 IDH1 knockdown viability, ATP luminescence, 48 h. Potency, µM (top dose mostly 46.1 µM), actives largely listed as cytotoxic
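Knockdown cells (IDH1KD HT-1080) received compounds 2 h after plating at 750 cells/well and were kept 48 h at 37 °C in 5% FBS RPMI. A CellTiter-Glo luminescence read gave % activity for curve fitting.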
SW480 rereplic = DNA re-replication induction in SW480 cells. actives 1.8% (n = 340,000). AID 624297. Potency, µM (series often up to 46.1 µM), hits mostly activators. SW480 DNA re-replication, Hoechst DNA content imaging, 48 h; note: nearly all actives have a fitted effect of over 55% in size
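Hoechst fluorescence of nuclei (405 nm excitation, 500-530 nm emission) measured by plate-scanning imager after 48 hr compound exposure at 37 C; re-replication scored as increased number of nuclei with elevated intensity.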
Of the large screens only hits and unclear results are named; the others gave an inactive call; ! = not active in a repeat. Calls come from the whole dose curve; as a rule, active = well fitted curve in the direction sought with a large enough effect; inconclusive = small, poorly fitted or top-dose-only effect, or another doubt; inactive = no such curve, though single readings can be large; an effect the other way counts as inactive or inconclusive.

Cc1sc(NC(=O)c2ccco2)c(CN2CCN(c3ccc(F)cc3)CC2)c1C	KB-V1 cytotox inconclusive
O=C(c1ccc(Cl)cc1)C1CCN(C(=O)NC2CCCCC2)CC1	KB-V1 cytotox 2.3µM, HT1080 IDH1KD tx inconclusive
Cc1ccc(CN(C)C(=O)c2cccc(S(=O)(=O)N3CCN(c4ccccc4)CC3)c2)cc1	KB-3-1 tox inconclusive, KB-V1 cytotox 18µM
COc1ccc(-c2[nH]c3ccccc3c2SCCNC(=O)c2ccccc2)cc1	KB-3-1 tox 20.6µM, HT1080NT lethal inconclusive, HT1080 IDH1KD tx inconclusive
CCOC(=O)C(NC(=O)CCl)(Nc1sc(C)c(CC)c1C#N)C(F)(F)F (stereo unspecified)	MCF10A rerep inconclusive, HT1080NT lethal inconclusive, KB-V1 cytotox inconclusive, SW480 rereplic 16µM
Cc1ccc(C(=O)C2Oc3ccccc3C3CC(c4ccc(C)cc4)=NN23)cc1 (stereo unspecified)	KB-V1 cytotox 21µM
COc1ccc(-c2nc(NC(C)=O)sc2-c2ccccc2)cc1	MCF10A rerep 23.1µM, HT1080NT lethal inconclusive, HT1080 IDH1KD tx inconclusive, SW480 rereplic inconclusive
COCCCNC(=O)c1sc2ncn(CC(=O)Nc3ccc(C)c(Cl)c3)c(=O)c2c1C	none
CCOC1=C/C(=C/c2c(N)n3nc(-c4ccccc4)sc3nc2=O)C=CC1=O	MCF10A rerep 26µM
CC1(c2ccc([N+](=O)[O-])cc2)Nc2ccccc2S1 (stereo unspecified)	HT1080NT lethal inconclusive, HT1080 IDH1KD tx 21µM
CCc1nnc(NC(=O)CSc2nnc(COc3ccc(C)cc3)n2-c2ccccc2)s1	KB-3-1 tox inconclusive, MCF10A rerep inconclusive, KB-V1 cytotox inconclusive, SW480 rereplic inconclusive
C=CCn1c(SCC(=O)c2[nH]c(C)c(C(C)=O)c2C)nnc1-c1ccncc1	none
C=CCNC(=S)N/N=C/c1ccc(OCc2ccccc2Cl)cc1	MCF10A rerep inconclusive, HT1080NT lethal 3.2µM, HT1080 IDH1KD tx 3.2µM, SW480 rereplic 7.3µM
Oc1ccc(Cl)cc1C1=NNC(c2ccc(Cl)cc2)C1 (stereo unspecified)	KB-3-1 tox 23.1µM, MCF10A rerep 18.4µM, KB-V1 cytotox inconclusive, HT1080 IDH1KD tx inconclusive, SW480 rereplic inconclusive
CCCN1C(=O)/C(=C/c2ccc(N3CCOCC3)cc2)NC1=S	KB-V1 cytotox inconclusive
CCCc1ccc(OC(C)c2nc(-c3ccc(-n4cccc4)cc3)no2)cc1 (stereo unspecified)	none (no result: MCF10A rerep, HT1080NT lethal, HT1080 IDH1KD tx, SW480 rereplic)
CCCCCCC(=O)N/N=C/c1ccc(Br)cc1	MCF10A rerep inconclusive, SW480 rereplic inconclusive
Cc1ccc(-n2cc(CNCCCn3cccn3)c(-c3cccc(C)c3)n2)cc1	KB-3-1 tox inconclusive, MCF10A rerep inconclusive, HT1080NT lethal inconclusive, KB-V1 cytotox inconclusive, HT1080 IDH1KD tx inconclusive
Cn1c(=O)n(C)c2cc(NS(=O)(=O)c3ccccc3[N+](=O)[O-])ccc21	none (no result: KB-3-1 tox, KB-V1 cytotox)
O=C1CC(N2CCN(c3cccc(C(F)(F)F)c3)CC2)C(=O)N1c1ccccc1 (stereo unspecified)	none
COC(=O)C=CC(=NNc1ccccc1)c1ccccc1	MCF10A rerep 18µM, SW480 rereplic inconclusive
COc1ccc(C(=O)c2oc3nc(C)cc(C)c3c2N)cc1	KB-V1 cytotox inconclusive
CCOc1ccc(-c2csc(NC(=O)CSC3=NC(=O)CN3C(C)=O)n2)c2ccccc12	MCF10A rerep inconclusive
CCc1ccc2ncc(S(=O)(=O)c3ccc(C)c(C)c3)c(N3CCCC3)c2c1	KB-3-1 tox 18µM, MCF10A rerep 23µM, HT1080NT lethal inconclusive, KB-V1 cytotox inconclusive, HT1080 IDH1KD tx inconclusive
O=C(/C=C/c1ccccc1Cl)NCCc1ccccc1	KB-V1 cytotox 16µM
COc1ccc(NC(=O)CSc2ccc3c4c(cccc24)C(=O)c2ccccc2-3)cc1	KB-3-1 tox inconclusive, MCF10A rerep 2.59µM, HT1080NT lethal inconclusive, KB-V1 cytotox inconclusive, HT1080 IDH1KD tx inconclusive, SW480 rereplic 11.6µM
COc1ccc(C2=NN(C(=O)c3ccco3)C(c3cccs3)C2)cc1OC (stereo unspecified)	KB-V1 cytotox inconclusive (no result: MCF10A rerep, SW480 rereplic)
CCCn1c(SCC(=O)NCCc2ccccc2)nnc1-c1ccccn1	KB-V1 cytotox inconclusive
COCCCNCCCOc1ccc(C(C)(C)c2ccccc2)cc1	KB-V1 cytotox inconclusive, SW480 rereplic inconclusive
C/C(=C\C(=O)c1ccc(F)cc1)Nc1ccc(N2CCOCC2)cc1	KB-V1 cytotox 20.6µM
Cc1ccc(C)c(N/C(N)=N/c2nc(C)cc(C)n2)c1	KB-V1 cytotox 16.4µM
Cc1cc2oc(=O)cc(C)c2cc1NC(=O)CCl	KB-3-1 tox inconclusive, HT1080NT lethal inconclusive, HT1080 IDH1KD tx inconclusive, SW480 rereplic inconclusive
COc1ccc([C@H]2C[C@H](O)[C@@H](n3cc(C4CC4)nn3)CN2Cc2cccs2)cc1	none (no result: MCF10A rerep, SW480 rereplic)
CSc1ccccc1NC(=O)CN1CCCCC1	none
NC(=O)c1cccc(-c2ccnc3c2CC(C(=O)NCC2CC2)O3)c1 (stereo unspecified)	none (no result: MCF10A rerep, SW480 rereplic)
Cc1ccc2cc(C(c3nnnn3CC3CCCO3)N3CCCC4(CCCCC4)C3)c(=O)[nH]c2c1 (stereo unspecified)	KB-V1 cytotox 14.6µM
Clc1ccc(Nc2nc(Nc3ccc(Cl)cc3)nc(N3CCOCC3)n2)cc1	none (no result: MCF10A rerep, HT1080NT lethal, HT1080 IDH1KD tx, SW480 rereplic)
CCOC(=O)c1cc(C)sc1NC(=O)CSC1=NCCS1	MCF10A rerep 21µM, SW480 rereplic inconclusive
Cc1ccc2nc(-c3ccc(NC(=O)c4ccccc4S(C)(=O)=O)cc3)sc2c1	none (no result: MCF10A rerep, HT1080NT lethal, HT1080 IDH1KD tx, SW480 rereplic)
O=C(COC(=O)c1ccccc1)Nc1cccc(S(=O)(=O)NC2=NCCCCC2)c1	HT1080NT lethal inconclusive
COc1cc2[nH]c3c(N4CCN(c5ccccn5)CC4)ncnc3c2cc1OC	MCF10A rerep inconclusive, HT1080NT lethal 23µM, KB-V1 cytotox inconclusive, HT1080 IDH1KD tx inconclusive
NS(=O)(=O)c1ccc(NC(=O)COC(=O)c2ccc([N+](=O)[O-])s2)cc1	SW480 rereplic 16.4µM
CN(C(=O)CSc1nnnn1-c1ccc(O)cc1)C1CCS(=O)(=O)C1 (stereo unspecified)	none
CCCC(=O)N(CCN(C(=O)CCC)c1ccccc1)c1ccccc1	KB-V1 cytotox 10.3µM
CNC(=S)N/N=C/c1c(C)nn(-c2cccc(Cl)c2)c1Cl	HT1080 IDH1KD tx inconclusive
CC(=O)Nc1ccc(S(=O)(=O)N(C)S(=O)(=O)c2ccc(F)cc2)cc1	KB-V1 cytotox 16.4µM, HT1080 IDH1KD tx inconclusive
COc1ccc(S(=O)(=O)NNC(=O)Nc2ccccc2OC)c(OC)c1	none
CC[N+]1=C(C)C(C)(C)c2cc(C)ccc21	KB-3-1 tox inconclusive, MCF10A rerep inconclusive, HT1080NT lethal inconclusive, HT1080 IDH1KD tx 5.2µM
Cc1ccc(-c2csc(-c3c[nH]c4ccccc34)n2)c(C)c1	KB-3-1 tox inconclusive, MCF10A rerep 14.6µM, HT1080NT lethal inconclusive, KB-V1 cytotox inconclusive, HT1080 IDH1KD tx 18.4µM, SW480 rereplic inconclusive
O=C(Nc1ccn(Cc2ccccc2)n1)c1cccc(Cn2cc([N+](=O)[O-])cn2)c1	KB-3-1 tox inconclusive
